Source: PubChem BioAssay (NCATS)
“And” between values parts separate entries of the source, which are not always exact repeats. Identical values can stand only once. Results filed as inconclusive are left out. The source made the active and inactive calls. Unless noted, calls come from the whole dose curve; as a rule, active = well fitted curve in the direction sought with a large enough effect; inconclusive = small, poorly fitted or top-dose-only effect, or another doubt; inactive = no such curve, though single readings can be large; an effect the other way counts as inactive or inconclusive.

Experiments:
[1] = target: Peroxisome proliferator-activated receptor gamma (Homo sapiens) (UniProt P37231); assay: qHTS assay for small molecule agonists of peroxisome proliferator-activated receptor gamma signaling (AID 588536; active = well fitted curve in the direction sought with a large enough effect in the signal ratio, with a control signal flat, not every such curve was filed as active; the % refers to the signal ratio;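 note: 0% = DMSO basal wells and 100% = rosiglitazone at 2 µM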)
Chain of Peroxisome proliferator-activated receptor gamma (Homo sapiens) (P37231 whole entry, looked up): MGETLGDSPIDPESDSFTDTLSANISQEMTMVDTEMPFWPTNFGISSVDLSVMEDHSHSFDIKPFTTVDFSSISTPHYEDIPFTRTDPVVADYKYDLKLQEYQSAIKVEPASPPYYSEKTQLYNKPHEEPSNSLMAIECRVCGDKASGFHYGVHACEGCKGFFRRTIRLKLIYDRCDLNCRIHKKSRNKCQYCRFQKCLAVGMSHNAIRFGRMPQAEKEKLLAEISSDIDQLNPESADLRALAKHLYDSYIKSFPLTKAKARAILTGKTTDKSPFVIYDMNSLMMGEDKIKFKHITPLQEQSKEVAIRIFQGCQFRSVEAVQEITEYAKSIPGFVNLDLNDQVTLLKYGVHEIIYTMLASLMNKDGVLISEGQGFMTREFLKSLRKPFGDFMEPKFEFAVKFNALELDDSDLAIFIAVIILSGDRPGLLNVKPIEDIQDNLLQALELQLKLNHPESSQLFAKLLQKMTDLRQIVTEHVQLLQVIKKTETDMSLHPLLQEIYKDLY
Procedure, shortened: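 PPAR-gamma-UAS-bla HEK293 cells in medium with 1% charcoal/dextran-treated FBS were exposed to compounds for 16 h at 37 C. Beta-lactamase activity was read with CCF4 substrate (405 nm excitation, 460/530 nm emission).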

[2] = target: Peroxisome proliferator-activated receptor gamma (Homo sapiens) (UniProt P37231); assay: qHTS assay for small molecule antagonists of peroxisome proliferator-activated receptor gamma signaling (AID 588537; active = well fitted inhibition curve with a large enough effect in the signal ratio, with a control signal flat, not every such curve was filed as active; the % refers to the signal ratio;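 note: reporter cells co-stimulated with 50 nM rosiglitazone agonist during compound treatment; % of control where 0% means no effect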)
Procedure, shortened: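 Inhibitors of agonist-stimulated UAS-bla reporter activity were sought in HEK293 cells; rosiglitazone (50 nM) defined full signal and DMSO baseline. Curves fitted to Hill model gave IC50 and efficacy.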

[3] = qHTS assay for small molecule agonists of retinoid X receptor alpha signaling (AID 588544; calls by dose curve;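 for activation: 0% = DMSO basal wells and 100% = reference agonist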); details: HEK293T RXRa-UAS-bla, beta-lactamase reporter, 18 h; 530 nm emission
[4] = target: Retinoic acid receptor RXR-alpha (Homo sapiens) (UniProt P19793); assay: as above
Chain of Retinoic acid receptor RXR-alpha (Homo sapiens) (P19793 whole entry, looked up): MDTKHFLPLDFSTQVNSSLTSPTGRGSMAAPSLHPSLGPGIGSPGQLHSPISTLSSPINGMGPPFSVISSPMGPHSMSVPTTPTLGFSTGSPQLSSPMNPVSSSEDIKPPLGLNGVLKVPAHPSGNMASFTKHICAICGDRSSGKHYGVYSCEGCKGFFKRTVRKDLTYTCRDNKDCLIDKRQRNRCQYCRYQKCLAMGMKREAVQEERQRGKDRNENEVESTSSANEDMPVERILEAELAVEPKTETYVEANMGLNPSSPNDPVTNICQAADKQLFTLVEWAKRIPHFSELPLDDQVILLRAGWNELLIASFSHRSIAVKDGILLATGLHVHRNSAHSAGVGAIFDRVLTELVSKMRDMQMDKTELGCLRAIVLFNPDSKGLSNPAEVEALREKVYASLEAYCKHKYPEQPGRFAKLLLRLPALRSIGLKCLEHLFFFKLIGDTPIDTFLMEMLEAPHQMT

[5] = target: Thyroid hormone receptor beta (Homo sapiens) (UniProt P10828); assay: qHTS assay for small molecule agonists of thyroid hormone receptor beta signaling (AID 588545; calls by dose curve)
Chain of Thyroid hormone receptor beta (Homo sapiens) (P10828 whole entry, looked up): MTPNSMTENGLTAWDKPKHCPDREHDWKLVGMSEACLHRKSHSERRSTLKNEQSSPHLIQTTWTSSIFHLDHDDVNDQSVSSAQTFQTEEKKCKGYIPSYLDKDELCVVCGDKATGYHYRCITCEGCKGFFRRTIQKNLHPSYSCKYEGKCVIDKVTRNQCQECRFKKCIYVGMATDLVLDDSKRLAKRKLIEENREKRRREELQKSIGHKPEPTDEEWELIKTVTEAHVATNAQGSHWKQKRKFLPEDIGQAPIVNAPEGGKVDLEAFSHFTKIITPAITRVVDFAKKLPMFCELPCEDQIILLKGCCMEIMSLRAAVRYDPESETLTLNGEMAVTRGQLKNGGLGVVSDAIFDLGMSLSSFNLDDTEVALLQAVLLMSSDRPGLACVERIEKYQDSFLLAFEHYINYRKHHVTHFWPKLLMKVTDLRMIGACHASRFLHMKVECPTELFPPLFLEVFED
Procedure, shortened: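 HEK 293 TR-UAS-bla; agonist mode; 18 hrs, 37 C; CCF4, ex 405/em 460 and 530 nm; norm. T3 10 nM = 100%, DMSO = 0%; Hill fit → EC50, efficacy.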

[6] = qHTS assay for small molecule antagonists of retinoid X receptor alpha signaling (AID 588546; active = well fitted inhibition curve with a large enough effect in the signal ratio, with a control signal flat, not every such curve was filed as active; the % refers to the signal ratio;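 note: cells stimulated with 9-cis-retinoic acid as agonist; % is set by controls: 0 for no effect and ±100 for the full control effect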); details: HEK293T RXRa-UAS-bla, beta-lactamase ratio, antagonist mode; measured here: W530 green channel, cytotoxicity proxy
Procedure, shortened: (§1)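 Beta-lactamase reporter inhibition, read as CCF4 fluorescence ratio (ex 405, em 460/530 nm) after 2 h at RT. HEK293T UAS-bla cells, 2500/well, were stimulated with 9-cis-RA at 500 or 100 nM final alongside test compound for 18 h at 37 C.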

[7] = target: Retinoic acid receptor RXR-alpha (Homo sapiens) (UniProt P19793); assay: as above; details: HEK293T RXRa-UAS-bla, beta-lactamase ratio, antagonist mode
Procedure, shortened: as §1

[8] = target: Thyroid hormone receptor beta (Homo sapiens) (UniProt P10828); assay: qHTS assay for small molecule antagonists of thyroid hormone receptor beta signaling (AID 588547; active = well fitted inhibition curve with a large enough effect in the signal ratio, with a control signal flat, not every such curve was filed as active; the % refers to the signal ratio;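 note: cells stimulated with 0.4 nM T3 agonist during compound exposure; % is set by controls: 0 for no effect and ±100 for the full control effect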); details: TR-UAS-bla HEK293, beta-lactamase ratio, antagonist mode, 18 h
Procedure, shortened: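 Inhibition of T3-driven (0.4nM final) beta-lactamase reporter activity was measured over 0.59 nM to 92 uM compound after 18 h at 37 C. The cells were GripTite HEK293 TR-UAS-bla in charcoal/dextran-stripped serum, with CCF4 ratio read-out and IC50 from Hill fits.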

[9] = qHTS assay for small molecule activators of the p53 signaling pathway (AID 651743; active = well fitted activation curve with a large enough effect in the signal ratio, not every such curve was filed as active; the % refers to the signal ratio; note: % of control where 0% means no effect); details: HCT-116 p53RE-bla, beta-lactamase FRET ratio, 16 h; activation: stronger effect = higher value
Procedure, shortened: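 Screen for p53 pathway agonists uses stably transfected p53RE-bla HCT-116 cells, 4,000 per well, treated 16 h at 37 C with compounds in DMSO.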

[10] = qHTS assay for small molecule disruptors of the mitochondrial membrane potential - 1 hr assay (AID 651754; calls by dose curve; note: potency is the fitted concentration of half-maximal effect; nearly all actives have a fitted effect of over 35% in size)
Procedure, shortened: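 Steps: seed HepG2 cells and let attach overnight; pin-transfer compound or vehicle; incubate 1 hr at 37C; add Mito-MPS dye for 30 min; read two-channel fluorescence for monomer and aggregate forms.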

[11] = qHTS assay for small molecule disruptors of the mitochondrial membrane potential - 5 hr assay (AID 651755; calls by dose curve; note: potency is the fitted concentration of half-maximal effect; nearly all actives have a fitted effect of over 40% in size)
Procedure, shortened: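 HepG2, 2,000 cells/well, overnight attach; cpd or DMSO 5 hr, 37C/5% CO2; Mito-MPS 30 min 37C; fluor 490/535 + 540/590 nm.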

[12] = target: Tumor necrosis factor (Homo sapiens) (UniProt P01375); assay: qHTS assay to identify small molecules that stimulate Tumor Necrosis Factor-alpha (TNF-alpha) secretion (AID 651757; active = well fitted curve in the direction sought with a large enough effect in the signal ratio; the % refers to the signal ratio; note: 0% is about no effect)
Chain of Tumor necrosis factor (Homo sapiens) (P01375 whole entry, looked up): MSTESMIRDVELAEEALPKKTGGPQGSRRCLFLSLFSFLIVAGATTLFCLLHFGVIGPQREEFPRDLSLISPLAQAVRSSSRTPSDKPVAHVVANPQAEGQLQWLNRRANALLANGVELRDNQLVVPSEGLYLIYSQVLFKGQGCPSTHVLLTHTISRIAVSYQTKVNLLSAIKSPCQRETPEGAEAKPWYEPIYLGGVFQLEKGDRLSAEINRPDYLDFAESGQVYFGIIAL
Procedure, shortened: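 Secreted TNF-alpha from compound-treated THP-1 cells (17 hrs, 37 C) was quantified with a homogeneous time-resolved fluorescence antibody assay.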

[13] = qHTS assay for environmental chemicals that activate the Aryl hydrocarbon Receptor (AhR) signaling pathway (AID 651777); details: 1A2-DRE human hepatoma cells, luciferase, 24 h; activation: stronger effect = higher value; note: % of control where 0% means no effect; nearly all actives have a fitted effect of over 15% in size
Procedure, shortened: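 Stable CYP1A2 promoter/DRE-luciferase human hepatoma line treated 24 hr; One-Glo luminescence, 30 min RT.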

[14] = target: Peroxisome proliferator-activated receptor alpha (Homo sapiens) (UniProt Q07869); assay: qHTS assay for small molecule agonists of the peroxisome proliferator-activated receptor alpha (PPARalpha) signaling pathway (AID 651778); details: PathHunter PPARalpha complementation, chemiluminescence, 6 h; stronger effect = higher value; note: % of control where 0% means no effect
Chain of Peroxisome proliferator-activated receptor alpha (Homo sapiens) (Q07869 whole entry, looked up): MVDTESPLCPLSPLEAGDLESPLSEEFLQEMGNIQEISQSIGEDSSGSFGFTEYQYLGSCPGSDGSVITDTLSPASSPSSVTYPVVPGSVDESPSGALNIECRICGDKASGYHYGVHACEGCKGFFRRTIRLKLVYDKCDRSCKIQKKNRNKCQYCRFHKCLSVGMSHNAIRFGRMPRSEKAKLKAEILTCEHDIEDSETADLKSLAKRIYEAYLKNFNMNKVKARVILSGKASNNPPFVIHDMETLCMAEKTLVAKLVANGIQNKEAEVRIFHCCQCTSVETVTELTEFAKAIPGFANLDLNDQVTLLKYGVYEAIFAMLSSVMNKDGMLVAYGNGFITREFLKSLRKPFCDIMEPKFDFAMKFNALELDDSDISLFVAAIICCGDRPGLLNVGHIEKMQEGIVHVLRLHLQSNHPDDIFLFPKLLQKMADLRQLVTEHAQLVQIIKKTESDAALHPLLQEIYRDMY
Procedure, shortened: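 Chemiluminescence from complemented enzyme reported PPARalpha activation in cells after 6 hr of compound treatment at 37 C. The detection reagent was incubated for 60 min at room temperature, and compounds were scored as agonists.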

[15] = target: Nuclear receptor ROR-gamma (Homo sapiens) (UniProt P51449); assay: qHTS assay for small molecule antagonists of the retinoid-related orphan receptor gamma (ROR-gamma) signaling pathway (AID 651802); note: potency is the fitted concentration of half-maximal effect; nearly all actives have a fitted effect of over 60% in size
Chain of Nuclear receptor ROR-gamma (Homo sapiens) (P51449 whole entry, looked up): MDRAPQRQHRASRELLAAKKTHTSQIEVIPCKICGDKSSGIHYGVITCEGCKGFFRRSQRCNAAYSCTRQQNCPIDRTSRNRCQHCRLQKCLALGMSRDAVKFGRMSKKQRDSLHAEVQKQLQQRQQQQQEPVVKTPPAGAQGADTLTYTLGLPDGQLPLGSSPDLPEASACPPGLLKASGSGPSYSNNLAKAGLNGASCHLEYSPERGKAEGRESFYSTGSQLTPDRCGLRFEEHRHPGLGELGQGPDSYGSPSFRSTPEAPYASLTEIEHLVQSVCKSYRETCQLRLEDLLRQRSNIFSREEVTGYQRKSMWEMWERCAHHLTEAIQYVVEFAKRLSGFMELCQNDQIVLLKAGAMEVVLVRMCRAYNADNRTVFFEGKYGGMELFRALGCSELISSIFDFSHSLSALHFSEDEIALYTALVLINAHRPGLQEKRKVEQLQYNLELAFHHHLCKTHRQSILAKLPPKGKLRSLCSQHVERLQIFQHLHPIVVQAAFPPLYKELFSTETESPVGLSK
Procedure, shortened: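 Antagonism is scored as a fall in luminescence from a RORE-luciferase reporter in CHO cells expressing ROR under a TET-inducible promoter, measured 16hr after doxycycline induction in the presence of compound.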

[16] = qHTS assay for small molecule agonists of the antioxidant response element (ARE) signaling pathway measured by Nrf2-dependant transcriptional activity (AID 720636; active = well fitted curve in the direction sought with a large enough effect in the repeat runs; an effect the other way counts as inactive or inconclusive;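 note: HepG2 cells with an ARE-driven luciferase reporter; % of control where 0% means no effect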)
Procedure, shortened: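 Reporter gene assay, HepG2 ARE-luc: 16 hr compound, 37 C, 5% CO2; read-out luciferase luminescence.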

[17] = qHTS assay for small molecule agonists of the antioxidant response element (ARE) signaling pathway measured by Nrf2-dependant transcriptional activity - cell viability counter screen (AID 720653; active = well fitted curve in the direction sought with a large enough effect in the repeat runs; an effect the other way counts as inactive or inconclusive; note: % is set by controls: 0 for no effect and ±100 for the full control effect); details: ARE-bla HepG2 viability, CellTiter-Glo ATP luminescence, 16 h; stronger effect = lower value
Procedure, shortened: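 Cytotoxicity counter screen: intracellular ATP quantified by CellTiter-Glo luminescence in the same ARE-bla HepG2 plates, after 16 h compound exposure and a 2 h beta-lactamase substrate step.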

[18] = qHTS assay for cell viability of HEK293 cells (AID 743288); details: ATP luminescence (CellTiter-Glo), 18 h; max response: stronger effect = lower value; note: % is set by controls: 0 for no effect and ±100 for the full control effect; nearly all actives have a fitted effect of over 50% in size
Procedure, shortened: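 The Tox21 protocol used parental HEK293 cells treated for 18 h at 37 C with compounds delivered by pintool; ATP-coupled luminescence after 30 min at room temperature gave viability.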

[19] = qHTS assay for cell viability of the p53RE-bla HCT-116 cell line (AID 743292); note: % is set by controls: 0 for no effect and ±100 for the full control effect; nearly all actives have a fitted effect of over 55% in size
Procedure, shortened: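 Readout: CellTiter-Glo luminescence after 30 min RT. Treatment: compounds in DMSO, 16 h, 37 C. Cells: CellSensor p53RE-bla HCT-116, 4,000/well, preincubated 5 h.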

[20] = target: Catechol O-methyltransferase (Homo sapiens) (UniProt P21964); assay: Confirmatory Screen for Target Class Profiling of Small Molecule Inhibitors of Methyltransferases (AID 1745852; calls by dose curve; note: potency is the fitted concentration of half-maximal effect); details: MTase-Glo luminescence, SAH detection, recombinant enzyme; measured here: COMT max response; stronger effect = lower value
Chain of Catechol O-methyltransferase (Homo sapiens) (P21964 whole entry, looked up): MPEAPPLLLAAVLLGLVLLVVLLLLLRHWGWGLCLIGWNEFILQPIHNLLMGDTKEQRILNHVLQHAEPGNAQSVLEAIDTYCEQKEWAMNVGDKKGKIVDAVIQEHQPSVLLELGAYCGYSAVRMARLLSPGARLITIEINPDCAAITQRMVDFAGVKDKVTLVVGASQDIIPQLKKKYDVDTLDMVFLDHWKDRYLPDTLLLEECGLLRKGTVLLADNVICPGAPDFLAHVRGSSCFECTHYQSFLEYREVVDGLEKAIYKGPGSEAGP

[21] = target: Guanidinoacetate N-methyltransferase (Homo sapiens) (UniProt Q14353); assay: as above; details: MTase-Glo luminescence, SAH detection, recombinant enzyme; activity change, negative = inhibition: at 85.7 µM (top of the series) unless noted
[22] = target: Nicotinamide N-methyltransferase (Homo sapiens) (UniProt P40261); assay: as above; details: MTase-Glo luminescence, SAH detection, recombinant enzyme; measured here: NNMT max response; stronger effect = lower value
Chain of Nicotinamide N-methyltransferase (Homo sapiens) (P40261 whole entry, looked up): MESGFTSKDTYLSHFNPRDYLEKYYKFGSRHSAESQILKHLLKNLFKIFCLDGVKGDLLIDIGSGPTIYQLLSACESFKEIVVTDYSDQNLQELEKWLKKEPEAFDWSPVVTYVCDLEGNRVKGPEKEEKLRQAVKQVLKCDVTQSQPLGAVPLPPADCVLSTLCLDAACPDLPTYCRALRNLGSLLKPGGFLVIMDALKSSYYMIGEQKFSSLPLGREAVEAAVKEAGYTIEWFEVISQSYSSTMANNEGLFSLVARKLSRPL

[23] = target: Phenylethanolamine N-methyltransferase (Homo sapiens) (UniProt P11086); assay: as above; details: MTase-Glo luminescence, SAH detection, recombinant enzyme; measured here: PNMT max response; stronger effect = lower value
Chain of Phenylethanolamine N-methyltransferase (Homo sapiens) (P11086 whole entry, looked up): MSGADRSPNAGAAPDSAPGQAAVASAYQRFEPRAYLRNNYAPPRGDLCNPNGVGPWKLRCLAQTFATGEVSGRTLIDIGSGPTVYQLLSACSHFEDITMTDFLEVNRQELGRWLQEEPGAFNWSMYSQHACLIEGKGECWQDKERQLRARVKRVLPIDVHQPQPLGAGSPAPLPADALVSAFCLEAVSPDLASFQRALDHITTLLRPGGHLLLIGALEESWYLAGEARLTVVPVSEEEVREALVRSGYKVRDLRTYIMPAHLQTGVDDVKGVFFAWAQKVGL

[24] = target: Glutathione peroxidase 1 (Homo sapiens) (UniProt P07203); assay: Primary qHTS Assay for Inhibitors of Recombinant Selenoprotein Glutathione Peroxidase 1 (GPX1) (AID 1845191); note: % is set by controls: 0 for no effect and ±100 for the full control effect; nearly all actives have a fitted effect of over 65% in size
Chain of Glutathione peroxidase 1 (Homo sapiens) (P07203 whole entry, looked up): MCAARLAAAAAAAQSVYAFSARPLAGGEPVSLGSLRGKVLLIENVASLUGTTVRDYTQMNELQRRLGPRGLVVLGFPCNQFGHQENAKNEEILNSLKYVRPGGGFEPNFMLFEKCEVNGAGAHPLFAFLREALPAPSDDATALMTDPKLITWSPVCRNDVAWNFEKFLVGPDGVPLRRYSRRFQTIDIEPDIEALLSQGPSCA
Procedure, shortened: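 10 nM GPX1 + cpd, 30 min RT; start w/ 1 mM GSH, 0.5 mM cumene hydroperoxide, 0.5 mM NADPH, 100 nM GR, 0.01% BSA; buffer 50 mM Tris-HCl pH 7.5, 2 mM EDTA, 150 mM NaCl; Fl 340/450, 0 & 15 min.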

[25] = target: Nuclear receptor subfamily 1 group I member 2 (Rattus norvegicus) (UniProt Q9R1A7); assay: qHTS assay for small molecule activators of the rat pregnane X receptor (rPXR) signaling pathway (AID 651751; call rule not given here; note: 0% is about no effect); details: rPXR reporter cells, luciferase (One-Glo), 24 h
Chain of Nuclear receptor subfamily 1 group I member 2 (Rattus norvegicus) (Q9R1A7 whole entry, looked up): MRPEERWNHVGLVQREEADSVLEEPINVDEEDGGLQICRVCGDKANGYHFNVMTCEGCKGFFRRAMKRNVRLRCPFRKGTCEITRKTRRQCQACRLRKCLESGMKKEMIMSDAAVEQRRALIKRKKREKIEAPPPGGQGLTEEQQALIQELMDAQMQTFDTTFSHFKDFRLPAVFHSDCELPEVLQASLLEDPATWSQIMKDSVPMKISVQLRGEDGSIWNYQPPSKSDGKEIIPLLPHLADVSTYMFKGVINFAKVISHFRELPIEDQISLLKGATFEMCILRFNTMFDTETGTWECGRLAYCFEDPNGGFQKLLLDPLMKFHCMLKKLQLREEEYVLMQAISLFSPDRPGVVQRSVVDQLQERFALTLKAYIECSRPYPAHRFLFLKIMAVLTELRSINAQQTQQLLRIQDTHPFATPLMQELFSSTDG

C[C@H]1CCCC(=O)CCC/C=C/c2cc(O)cc(O)c2C(=O)O1
-93%: activity [20]
-95%: activity [23]
-13.4% and 26.9%: max response [3]
inactive: outcome [1] | Potency [2] | Potency [4] | outcome [5] | max response [7] -20.8% | activity change % (negative = inhibition) [8] -19.1% and -18.2% | activation [9] 20.6% | outcome [12] | activation [13] -5.88% and -4.48% and -7.69% | max response [14] -0.403% and -3.88% and -0.278% | outcome [16] | max response [17] -27% and -18.5% | max response [18] -26.5% and -8.31% and -15% | Potency [19] | Potency [24] | max response [25] -12.4% and -5.06% and -7.58%
active: Potency [10] 37.6 µM | Potency [11] 33.5 µM and 37.6 µM | Potency [15] 42.2 µM | Potency [21] 17.1 µM
17.7%: max response [6]
-84.9%: activity [22]
